Laboratory results from PubChem BioAssay AID2551 (National Center for Advancing Translational Sciences (NCATS), 2010).
Hit rate of the full screen: of about 310,000 compounds, about 17,000 (5.5%) were called active. Inconclusive results (about 11%) are left out. The call rests on the fitted dose curve; in most records, active means well fitted inhibition curve with a large enough effect; inconclusive means small, poorly fitted or top-dose-only effect, or effect the other way; inactive means no such curve, though single readings can be large or run the other way. The sample as a whole holds a higher share of actives than the screen did.

biological target: Nuclear receptor ROR-gamma (Mus musculus) (UniProt P51450); assay: qHTS for inhibitors of ROR gamma transcriptional activity; conditions: Drosophila S2 Gal4-RORgamma UAS-luciferase reporter, 20 h; series mostly up to 53.6 µM; activity change, negative = inhibition: at the top concentration; further: nearly all actives have a fitted effect of over 60% in size
Sequence (P51450 whole entry, looked up, the tested form may be a part): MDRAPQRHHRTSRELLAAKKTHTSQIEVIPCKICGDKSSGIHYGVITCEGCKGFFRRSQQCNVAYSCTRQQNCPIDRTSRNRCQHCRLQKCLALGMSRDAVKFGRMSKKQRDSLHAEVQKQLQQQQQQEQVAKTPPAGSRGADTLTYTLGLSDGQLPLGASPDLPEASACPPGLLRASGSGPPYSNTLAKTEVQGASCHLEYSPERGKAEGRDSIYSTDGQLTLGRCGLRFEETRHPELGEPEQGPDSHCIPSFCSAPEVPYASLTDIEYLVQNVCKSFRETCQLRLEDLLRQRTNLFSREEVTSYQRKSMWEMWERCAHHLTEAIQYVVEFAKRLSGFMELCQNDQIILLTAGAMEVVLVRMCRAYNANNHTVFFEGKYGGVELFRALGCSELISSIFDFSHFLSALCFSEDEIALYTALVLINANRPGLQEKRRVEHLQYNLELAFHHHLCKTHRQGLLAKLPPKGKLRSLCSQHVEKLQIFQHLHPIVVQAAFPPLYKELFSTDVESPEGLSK
In short: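 Luciferase reporter read in Schneider cells carrying Gal4-RORγ (mouse) and UAS-Photinus luciferase; cells given compound 1 h before 700 uM copper sulfate induction, then incubated 20 h at ambient temperature.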
On the % scale 0 is the no-effect control and ±100 the full control effect; potency means the concentration at half of the fitted maximal effect.

Activity change, negative = inhibition, inactive:
O=c1c2c(nc3nc[nH]n13)CCC2 11.8%
Cc1cccc(N2C(=O)c3ccc(C(=O)Nc4cccc(C(=O)O)c4)cc3C2=O)c1 1.44%
CCOCc1nnc(NC(=O)CCS(=O)(=O)Cc2ccccc2)s1 10.4%
O=C(NCC1COc2ccccc2O1)C1(c2ccccc2)CCCC1 (stereo not drawn) 27.7%
Cc1ccc(NC(=O)NNC(=O)c2sccc2-n2cccc2)cc1 0.775%
CSc1ccccc1NC(=O)c1cc(Cl)sc1Cl 16.4%
Cc1ccc(-n2ncc(C(=O)NC3CC3)c2C2CCN(C(=O)OC(C)(C)C)CC2)c(C)c1 0.982%
CC(=O)NC(=S)Nc1ccc(NC(=O)c2cccnc2)cc1 28.8%
COc1ccc(NC(=O)C(C)N2c3cccc4cccc(c34)S2(=O)=O)c(OC)c1 (stereo not drawn) 16.9%
O=C(CN1CCN(c2ccccc2)CC1)Nc1ccc(F)cc1 21.6%
C=CCSc1nnc(N2C(=O)C(O)=C(C(=O)c3ccco3)C2c2ccc(F)cc2)s1 (stereo not drawn) 0.341%
CC(C)(C)NC(=O)CSc1nnc(NC(=O)CCc2ccccc2)s1 5.59% [at 1.91 µM]
COc1ccc(CNC(=O)C2CCN(S(=O)(=O)c3ccc(SC)cc3)CC2)cc1 31.9%
CSc1nnc2ccc(-c3ccc(C)cc3)nn12 -38.3%
C/C(=N\Nc1nc(N2CCOCC2)nc(N2CCOCC2)n1)c1ccc([N+](=O)[O-])cc1 -4.91%
CC(=O)N(C)c1ccc(NC(=O)Nc2cccc3ccccc23)cc1 -22.6%
O=C(NCCN1CCOC1=O)C1CCC(=O)N(CCc2ccc(Cl)cc2)C1 (stereo not drawn) 3.94%
CC(C)CC(=O)N1CCN(Cc2cccc(Cl)c2)CC1 -20.8%
O=C(Nc1ccccc1)C1CCN(C(=O)c2ccc(Br)cc2)CC1 1.33%
COC(=O)c1ccc2ccccc2c1OC1OC(CO)C(O)C(O)C1NC(C)=O (stereo not drawn) -4.64%
CN(C)CCOC1c2ccccc2-c2ccccc21 -25.2%
O=C(CCN1c2ccccc2Sc2ccccc21)Nc1ccccc1 29.4%
COc1ccc(CCNC(=O)CCc2cn(C)c3ccccc23)c(OC)c1 -12.4%
C=CCc1ccccc1OCC(=O)N/N=C/c1ccccc1OCC 0.433%

Potency, active:
Cc1cccc2sc(N(CCCN(C)C)C(=O)CCS(=O)(=O)c3ccccc3)nc12 10 µM
CC1=C/C(=N\OS(=O)(=O)c2ccccc2)C=CC1=O 1.58 µM
Cc1c(C)c(C)c2[nH]c(=S)[nH]c2c1C 2.82 µM
CCCCC1S/C(=N/N=C/c2cccs2)NC1=O (stereo not drawn) 0.112 µM
